Drawing on the supplement of paper PMC11172423, this text covers growth for 43 molecules.

Values without a mark were called inactive.

Assay [1] relates to Falciformispora senegalensis CBS197.79. Kind of assay: growth relative to untreated control; higher = less inhibition, active = 20 or less. Put shortly:
(§1)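 Hyphal fragments of M. mycetomatis MM55 or F. senegalensis CBS197.79 were suspended in colourless RPMI 1640 with L-glutamine and MOPS at 68–72% transmission at 660 nm. They were exposed in 96-well plates to compound at 100 or 25 µM for 7 days at 37 °C. Viability was read with MTS (2 h, 490 nm) or resazurin (600 nm). Growth is metabolic activity relative to the untreated growth control, both corrected with a medium-plus-dye blank.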

Assay [2] concerns Madurella mycetomatis MM55. Described as above. The gist of the method: as §1

`CNC(=O)c1cc(Cl)cc(C)c1NC(=O)c1cc(Br)nn1-c1ncccc1Cl`: the growth was 93.3% in assay [1] (25 µM) and 94.4% in assay [1] (100 µM).

As to `CCS(=O)c1c(C#N)nn(-c2c(Cl)cc(C(F)(F)F)cc2Cl)c1N` (centres undefined), the growth is 82.1% in assay [1] (25 µM) and 83.7% in assay [1] (100 µM).

As for `CNC(=O)Oc1cccc2ccccc12`, the growth in assay [1] (25 µM) was 99.6%; in assay [1] (100 µM), 108%.

As to `COC(C)(C)CCCC(C)C/C=C/C(C)=C/C(=O)OC(C)C` (centres undefined), the figures for the growth in assay [1] (25 µM) and in assay [1] (100 µM) were 89.3% and 97.8%, respectively.

Turning to `CC(F)c1ncnc(NCCc2ccc(OC(F)(F)F)cc2)c1Cl` (centres undefined), the figures for the growth in assay [1] (25 µM) and in assay [1] (100 µM) were 90.5% and 82.9%, respectively.

Turning to `CC1(C)C(C=C(Cl)Cl)C1C(=O)OCc1cccc(Oc2ccccc2)c1` (centres undefined), the growth in assay [1] (25 µM) was 70.4%; in assay [1] (100 µM) it was 98.3%.

Consider `CC[C@H](C)[C@H]1O[C@]2(C=C[C@@H]1C)C[C@@H]1C[C@@H](C/C=C(\C)[C@@H](O[C@H]3C[C@H](OC)[C@@H](O[C@H]4C[C@H](OC)[C@@H](O)[C@H](C)O4)[C@H](C)O3)[C@@H](C)/C=C/C=C3\CO[C@@H]4[C@H](O)C(C)=C[C@@H](C(=O)O1)[C@]34O)O2.CO[C@H]1C[C@H](O[C@H]2[C@H](C)O[C@@H](O[C@@H]3/C(C)=C/C[C@@H]4C[C@@H](C[C@]5(C=C[C@H](C)[C@@H](C(C)C)O5)O4)OC(=O)[C@@H]4C=C(C)[C@@H](O)[C@H]5OC/C(=C\C=C\[C@@H]3C)[C@]54O)C[C@@H]2OC)O[C@@H](C)[C@@H]1O`, for which the values for the growth in assay [1] (25 µM) and in assay [1] (100 µM) were 92.5% and 90%, respectively.

In the case of `CC(c1ccc(C(F)(F)F)nc1)S(C)(=O)=NC#N` (centres undefined), the growth in assay [1] (25 µM) is 91.2%; in assay [1] (100 µM) it was 90.7%; in assay [2] (25 µM) it was 71.6%; in assay [2] (100 µM), 173%.

As for `CC1(C)C(/C=C(\Cl)c2ccc(Cl)cc2)C1C(=O)OC(C#N)c1ccc(F)c(Oc2ccccc2)c1` (centres undefined), the growth in assay [1] (25 µM) is 74.8%; in assay [1] (100 µM) it was 93.3%.

On to `CCOCn1c(-c2ccc(Cl)cc2)c(C#N)c(Br)c1C(F)(F)F`, for which the growth was 79.6% in assay [1] (25 µM), 76.5% in assay [1] (100 µM), 30.1% in assay [2] (25 µM) and 6.93% (active) in assay [2] (100 µM).

As for `CC[C@@H]1CCC[C@H](O[C@H]2CC[C@H](N(C)C)[C@@H](C)O2)[C@@H](C)C(=O)C2=C[C@@H]3[C@@H](C=C(C)[C@@H]4C[C@@H](O[C@@H]5O[C@@H](C)[C@H](OC)[C@@H](OC)[C@H]5OC)C[C@@H]34)[C@@H]2CC(=O)O1.CC[C@@H]1CCC[C@H](O[C@H]2CC[C@H](N(C)C)[C@@H](C)O2)[C@@H](C)C(=O)C2=C[C@@H]3[C@@H](C=C[C@@H]4C[C@@H](O[C@@H]5O[C@@H](C)[C@H](OC)[C@@H](OC)[C@H]5OC)C[C@@H]34)[C@@H]2CC(=O)O1`, the growth in assay [1] (25 µM) was 78.1%; in assay [1] (100 µM) it was 93.3%; in assay [2] (25 µM), 133%; in assay [2] (100 µM), 91.5%.

Take `CC(C)(C#N)NC(=O)c1cc(Cl)cc(Cl)c1NC(=O)c1cc(Cl)nn1-c1ncccc1Cl`: the growth in assay [1] (25 µM) was 94.4%; in assay [1] (100 µM), 94.6%.

As for `CNC(=O)c1cc(C#N)cc(C)c1NC(=O)c1cc(Br)nn1-c1ncccc1Cl`, the growth in assay [1] (25 µM) is 89.6%; in assay [1] (100 µM) it was 103%.

For `COc1ccc(Cc2nccc3cc(OC)c(OC)cc23)cc1OC`, the growth in assay [1] (25 µM) is 110%; in assay [1] (100 µM), 104%; in assay [2] (25 µM), 78%; in assay [2] (100 µM), 83.4%.

Regarding `CC[C@H]1CN2CCc3cc(OC)c(OC)cc3[C@@H]2C[C@@H]1C[C@H]1NCCc2cc(OC)c(OC)cc21`, the values for the growth in assay [1] (25 µM) and in assay [1] (100 µM) were 100% and 18.3% (active), respectively.

Regarding `N#CCNC(=O)c1cnccc1C(F)(F)F`, the growth in assay [1] (25 µM) was 85.9%; in assay [1] (100 µM), 87.5%.

With `COc1ccc(C[C@H]2NC[C@H](O)[C@H]2OC(C)=O)cc1`, the growth in assay [1] (25 µM) is 5.78% (active); in assay [1] (100 µM), 14.4% (active).

Regarding `CC(C)=CC1C(C(=O)OC(C#N)c2cccc(Oc3ccccc3)c2)C1(C)C` (centres undefined), the growth is 78.2% in assay [1] (25 µM), 101% in assay [1] (100 µM), 83.3% in assay [2] (25 µM) and 145% in assay [2] (100 µM).

On to `CNC(=O)Oc1ccccc1OC(C)C`, for which the growth in assay [1] (25 µM) is 92.8%; in assay [1] (100 µM), 97.7%.

Regarding `Cc1nc(N(C)C)nc(OC(=O)N(C)C)c1C`, the values for the growth in assay [1] (25 µM) and in assay [1] (100 µM) were 86.3% and 87.9%, respectively.

In the case of `C/C=C(\C)C(=O)O[C@H]1C[C@@H](OC(C)=O)[C@@]2(C(=O)OC)CO[C@H]3[C@@H](O)[C@@](C)([C@]45O[C@@]4(C)[C@H]4C[C@@H]5O[C@@H]5OC=C[C@@]54O)[C@H]4[C@]1(CO[C@]4(O)C(=O)OC)[C@@H]32`, the growth in assay [1] (25 µM) was 89.6%; in assay [1] (100 µM) it was 96.1%.

As for `CN(c1cc(NC(=O)c2ccc(F)cc2)ccn1)C1CCN(Cc2cccc(F)c2)CC1`, the growth in assay [1] (25 µM) is 66%; in assay [1] (100 µM), 30.2%; in assay [2] (25 µM) it was 5.69% (active); in assay [2] (100 µM), 9.07% (active).

Regarding `O=C(NC(=O)c1c(F)cccc1F)Nc1ccc(Cl)c(Oc2ncc(C(F)(F)F)cc2Cl)c1`, the growth in assay [1] (25 µM) was 93%; in assay [1] (100 µM), 84%.

Regarding `CNC(=O)Oc1cccc2c1OC(C)(C)O2`, the growth is 86.8% in assay [1] (25 µM) and 96% in assay [1] (100 µM).

For the molecule `O=C1C=C(N(Cc2ccc(Cl)nc2)CC(F)F)CO1`, the growth is 96.7% in assay [1] (25 µM) and 89.3% in assay [1] (100 µM).

As to `N#Cc1nn(-c2c(Cl)cc(C(F)(F)F)cc2Cl)c(N)c1S(=O)C(F)(F)F` (centres undefined), the growth is 92.1% in assay [1] (25 µM), 88.4% in assay [1] (100 µM), 120% in assay [2] (25 µM) and 86.5% in assay [2] (100 µM).

Consider `CN(C)[C@@H]1C(=O)C(C(N)=O)=C(O)[C@@]2(O)C(O)=C3C(=O)c4c(O)cccc4[C@@](C)(O)[C@H]3C[C@@H]12`, for which the growth was 99.7% in assay [1] (25 µM), 94.1% in assay [1] (100 µM), 102% in assay [2] (25 µM) and 82.5% in assay [2] (100 µM).

Regarding `ClC1=C(Cl)[C@@]2(Cl)[C@H]3C[C@@H](Cl)[C@H](Cl)[C@H]3[C@@]1(Cl)C2(Cl)Cl`, the growth in assay [1] (25 µM) is 64.8%; in assay [1] (100 µM), 78.3%.

`CCC(CC)c1cccc(OC(=O)NC)c1.CCCC(C)c1cccc(OC(=O)NC)c1`: the growth in assay [1] (25 µM) is 98.4%; in assay [1] (100 µM), 81.9%.

`CCOC(=O)CC(SP(=S)(OC)OC)C(=O)OCC` (centres undefined): the growth in assay [1] (25 µM) is 98.4%; in assay [1] (100 µM) it was 95.2%.

As for `Cc1c(COC(=O)[C@@H]2[C@H](C=C(Cl)C(F)(F)F)C2(C)C)cccc1-c1ccccc1`, the growth is 87.1% in assay [1] (25 µM) and 95.2% in assay [1] (100 µM).

On to `COc1cc(/C=N/c2c(SC(F)(F)F)c(C#N)nn2-c2c(Cl)cc(C(F)(F)F)cc2Cl)ccc1O`, for which the growth in assay [1] (25 µM) is 84.8%; in assay [1] (100 µM), 90.9%; in assay [2] (25 µM), 21%; in assay [2] (100 µM), 53.9%.

In the case of `Cc1cc(C2=NOC(c3cc(Cl)cc(Cl)c3)(C(F)(F)F)C2)ccc1C(=O)NCC(=O)NCC(F)(F)F` (centres undefined), the growth in assay [1] (25 µM) is 92.4%; in assay [1] (100 µM) it was 103%; in assay [2] (25 µM) it was 43.8%; in assay [2] (100 µM) it was 9.07% (active).

As to `CC(COc1ccc(Oc2ccccc2)cc1)Oc1ccccn1` (centres undefined), the growth in assay [1] (25 µM) was 88.9%; in assay [1] (100 µM), 75.6%; in assay [2] (25 µM) it was 50.7%; in assay [2] (100 µM), 46.3%.

As for `C[C@@H]1O[C@@H](O[C@@H]2C=C3CC[C@@H]4[C@H](CC[C@]5(C)[C@@H](c6ccc(=O)oc6)CC[C@]45O)[C@@]3(C)CC2)[C@H](O)[C@H](O)[C@H]1O`, the growth in assay [1] (25 µM) was 99.3%; in assay [1] (100 µM), 104%; in assay [2] (25 µM), 93.2%; in assay [2] (100 µM), 82.8%.

With `COC(=O)N(C(=O)N1CO[C@@]2(C(=O)OC)Cc3cc(Cl)ccc3C2=N1)c1ccc(OC(F)(F)F)cc1`, the growth in assay [1] (25 µM) is 100%; in assay [1] (100 µM), 96.3%; in assay [2] (25 µM) it was 46.3%; in assay [2] (100 µM), 115%.

For the molecule `NCCc1cn(S(=O)(=O)c2c(Cl)nc3sccn23)c2ccccc12`, the growth in assay [1] (25 µM) was 13.2% (active); in assay [1] (100 µM), 11.5% (active).

In the case of `Clc1ccc(C(OCCN2CCCCC2)c2ccccc2)cc1` (centres undefined), the growth in assay [1] (25 µM) was 100%; in assay [1] (100 µM), 13.2% (active).

For the molecule `CN1CCN(C(=O)O[C@H]2c3nccnc3C(=O)N2c2ccc(Cl)cn2)CC1`, the growth was 106% in assay [1] (25 µM), 102% in assay [1] (100 µM), 72.7% in assay [2] (25 µM) and 88.8% in assay [2] (100 µM).

Turning to `CN(C)CCn1c(Nc2cc(Cl)cc(C(F)(F)F)c2)nc2cnc(NC3CCC3)cc21`, the growth is 102% in assay [1] (25 µM) and 104% in assay [1] (100 µM).

For `CC1(C)C(C=C(Cl)Cl)C1C(=O)OC(C#N)c1ccc(F)c(Oc2ccccc2)c1` (centres undefined), the growth was 94% in assay [1] (25 µM) and 73.5% in assay [1] (100 µM).

Turning to `CN/C(=N/CC1CCOC1)N[N+](=O)[O-]` (centres undefined), the growth in assay [1] (25 µM) is 91.8%; in assay [1] (100 µM), 92.9%.

Consider `CCOP(=S)(OCC)Oc1nc(Cl)c(Cl)cc1Cl`, for which the growth was 92.9% in assay [1] (25 µM) and 69% in assay [1] (100 µM).
